How the values were obtained:
[1] = biological target: T1, Ephrin type-B receptor 2 (Homo sapiens) (UniProt P29323); settings: at 1 µM
T1 sequence (whole entry): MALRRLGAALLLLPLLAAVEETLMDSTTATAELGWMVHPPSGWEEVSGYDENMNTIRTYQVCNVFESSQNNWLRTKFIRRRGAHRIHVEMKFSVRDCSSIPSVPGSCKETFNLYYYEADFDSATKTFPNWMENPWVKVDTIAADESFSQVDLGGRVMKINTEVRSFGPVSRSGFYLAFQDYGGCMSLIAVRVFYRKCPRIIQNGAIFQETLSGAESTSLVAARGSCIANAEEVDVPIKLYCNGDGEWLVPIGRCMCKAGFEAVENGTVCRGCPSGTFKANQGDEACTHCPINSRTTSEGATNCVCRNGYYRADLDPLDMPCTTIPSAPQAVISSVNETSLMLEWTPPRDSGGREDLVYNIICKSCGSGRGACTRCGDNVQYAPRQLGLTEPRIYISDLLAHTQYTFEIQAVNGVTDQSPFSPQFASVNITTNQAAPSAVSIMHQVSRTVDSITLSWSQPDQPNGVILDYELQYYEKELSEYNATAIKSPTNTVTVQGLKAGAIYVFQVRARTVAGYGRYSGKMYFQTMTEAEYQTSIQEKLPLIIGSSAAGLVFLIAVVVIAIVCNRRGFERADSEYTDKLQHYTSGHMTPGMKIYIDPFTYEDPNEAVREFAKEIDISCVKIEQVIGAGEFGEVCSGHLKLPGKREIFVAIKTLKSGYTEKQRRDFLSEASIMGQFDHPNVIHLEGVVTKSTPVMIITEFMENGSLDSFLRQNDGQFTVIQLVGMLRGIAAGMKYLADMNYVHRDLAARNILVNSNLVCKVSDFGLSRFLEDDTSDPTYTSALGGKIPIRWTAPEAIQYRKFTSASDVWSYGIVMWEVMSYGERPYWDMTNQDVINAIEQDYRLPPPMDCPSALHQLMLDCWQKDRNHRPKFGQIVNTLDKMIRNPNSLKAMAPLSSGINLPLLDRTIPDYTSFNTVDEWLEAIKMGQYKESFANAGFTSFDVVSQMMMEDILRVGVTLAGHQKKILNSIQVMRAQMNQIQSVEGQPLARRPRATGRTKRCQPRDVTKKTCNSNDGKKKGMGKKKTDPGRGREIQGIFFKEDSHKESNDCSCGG

[2] = biological target: T2, Ephrin type-B receptor 3 (Homo sapiens) (UniProt P54753); settings: at 0.1 µM
T2 sequence (whole entry): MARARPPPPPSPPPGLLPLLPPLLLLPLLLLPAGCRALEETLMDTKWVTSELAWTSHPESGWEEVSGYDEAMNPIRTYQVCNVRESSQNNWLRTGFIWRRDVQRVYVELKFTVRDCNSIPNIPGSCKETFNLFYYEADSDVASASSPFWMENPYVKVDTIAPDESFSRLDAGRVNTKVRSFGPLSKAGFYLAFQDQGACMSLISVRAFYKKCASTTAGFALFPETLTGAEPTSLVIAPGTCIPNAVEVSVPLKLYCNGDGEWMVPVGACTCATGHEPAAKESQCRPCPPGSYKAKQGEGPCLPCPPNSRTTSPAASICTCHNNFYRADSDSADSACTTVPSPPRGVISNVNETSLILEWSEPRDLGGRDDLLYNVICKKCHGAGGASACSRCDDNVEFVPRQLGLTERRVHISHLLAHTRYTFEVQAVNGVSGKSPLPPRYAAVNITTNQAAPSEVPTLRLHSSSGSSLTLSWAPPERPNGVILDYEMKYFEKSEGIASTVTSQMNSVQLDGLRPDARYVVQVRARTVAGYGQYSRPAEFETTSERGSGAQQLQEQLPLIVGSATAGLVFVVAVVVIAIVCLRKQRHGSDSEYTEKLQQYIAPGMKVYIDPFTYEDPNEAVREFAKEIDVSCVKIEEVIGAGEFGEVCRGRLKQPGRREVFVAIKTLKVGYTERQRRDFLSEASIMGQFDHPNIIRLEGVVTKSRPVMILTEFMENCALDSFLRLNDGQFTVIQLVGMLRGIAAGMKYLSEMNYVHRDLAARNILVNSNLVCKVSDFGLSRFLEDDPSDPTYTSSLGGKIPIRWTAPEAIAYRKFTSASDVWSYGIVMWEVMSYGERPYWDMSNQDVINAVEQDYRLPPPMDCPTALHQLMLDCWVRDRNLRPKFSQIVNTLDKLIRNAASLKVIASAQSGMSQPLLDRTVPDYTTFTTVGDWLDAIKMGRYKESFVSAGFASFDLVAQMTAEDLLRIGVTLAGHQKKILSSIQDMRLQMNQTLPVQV

[3] = biological target: T2, Ephrin type-B receptor 3 (Homo sapiens); settings: at 1 µM
[4] = biological target: T3, Ephrin type-B receptor 4 (Homo sapiens) (UniProt P54760); settings: at 0.1 µM
T3 sequence (whole entry): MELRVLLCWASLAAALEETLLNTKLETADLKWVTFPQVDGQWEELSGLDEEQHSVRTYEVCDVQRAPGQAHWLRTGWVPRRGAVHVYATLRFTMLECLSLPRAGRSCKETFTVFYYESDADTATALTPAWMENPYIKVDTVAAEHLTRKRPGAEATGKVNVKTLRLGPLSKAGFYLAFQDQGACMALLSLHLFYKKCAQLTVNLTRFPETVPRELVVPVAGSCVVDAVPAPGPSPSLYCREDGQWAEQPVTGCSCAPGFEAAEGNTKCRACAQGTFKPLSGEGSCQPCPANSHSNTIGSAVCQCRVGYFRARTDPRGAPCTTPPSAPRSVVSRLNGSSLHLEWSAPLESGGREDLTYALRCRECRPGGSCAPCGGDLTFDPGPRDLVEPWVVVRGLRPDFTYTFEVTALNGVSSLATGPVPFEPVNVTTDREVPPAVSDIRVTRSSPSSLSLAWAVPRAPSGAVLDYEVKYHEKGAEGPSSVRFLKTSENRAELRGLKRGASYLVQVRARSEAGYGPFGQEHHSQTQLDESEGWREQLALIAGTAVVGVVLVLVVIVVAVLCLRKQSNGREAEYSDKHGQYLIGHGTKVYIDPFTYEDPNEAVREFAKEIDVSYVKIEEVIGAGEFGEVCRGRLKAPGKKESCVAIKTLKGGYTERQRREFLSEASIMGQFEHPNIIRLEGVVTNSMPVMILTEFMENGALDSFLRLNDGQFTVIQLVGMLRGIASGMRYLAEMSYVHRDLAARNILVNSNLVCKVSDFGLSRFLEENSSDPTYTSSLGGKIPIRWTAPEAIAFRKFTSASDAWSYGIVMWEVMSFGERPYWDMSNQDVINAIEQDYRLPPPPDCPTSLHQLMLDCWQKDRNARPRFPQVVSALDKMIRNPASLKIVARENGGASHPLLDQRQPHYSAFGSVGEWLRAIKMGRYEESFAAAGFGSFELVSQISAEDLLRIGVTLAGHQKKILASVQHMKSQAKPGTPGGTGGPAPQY

[5] = biological target: T3, Ephrin type-B receptor 4 (Homo sapiens); settings: at 1 µM
[6] = biological target: Receptor tyrosine-protein kinase erbB-2 (Homo sapiens) (UniProt P04626); settings: at 0.1 µM
Chain of Receptor tyrosine-protein kinase erbB-2 (Homo sapiens) (P04626 whole entry): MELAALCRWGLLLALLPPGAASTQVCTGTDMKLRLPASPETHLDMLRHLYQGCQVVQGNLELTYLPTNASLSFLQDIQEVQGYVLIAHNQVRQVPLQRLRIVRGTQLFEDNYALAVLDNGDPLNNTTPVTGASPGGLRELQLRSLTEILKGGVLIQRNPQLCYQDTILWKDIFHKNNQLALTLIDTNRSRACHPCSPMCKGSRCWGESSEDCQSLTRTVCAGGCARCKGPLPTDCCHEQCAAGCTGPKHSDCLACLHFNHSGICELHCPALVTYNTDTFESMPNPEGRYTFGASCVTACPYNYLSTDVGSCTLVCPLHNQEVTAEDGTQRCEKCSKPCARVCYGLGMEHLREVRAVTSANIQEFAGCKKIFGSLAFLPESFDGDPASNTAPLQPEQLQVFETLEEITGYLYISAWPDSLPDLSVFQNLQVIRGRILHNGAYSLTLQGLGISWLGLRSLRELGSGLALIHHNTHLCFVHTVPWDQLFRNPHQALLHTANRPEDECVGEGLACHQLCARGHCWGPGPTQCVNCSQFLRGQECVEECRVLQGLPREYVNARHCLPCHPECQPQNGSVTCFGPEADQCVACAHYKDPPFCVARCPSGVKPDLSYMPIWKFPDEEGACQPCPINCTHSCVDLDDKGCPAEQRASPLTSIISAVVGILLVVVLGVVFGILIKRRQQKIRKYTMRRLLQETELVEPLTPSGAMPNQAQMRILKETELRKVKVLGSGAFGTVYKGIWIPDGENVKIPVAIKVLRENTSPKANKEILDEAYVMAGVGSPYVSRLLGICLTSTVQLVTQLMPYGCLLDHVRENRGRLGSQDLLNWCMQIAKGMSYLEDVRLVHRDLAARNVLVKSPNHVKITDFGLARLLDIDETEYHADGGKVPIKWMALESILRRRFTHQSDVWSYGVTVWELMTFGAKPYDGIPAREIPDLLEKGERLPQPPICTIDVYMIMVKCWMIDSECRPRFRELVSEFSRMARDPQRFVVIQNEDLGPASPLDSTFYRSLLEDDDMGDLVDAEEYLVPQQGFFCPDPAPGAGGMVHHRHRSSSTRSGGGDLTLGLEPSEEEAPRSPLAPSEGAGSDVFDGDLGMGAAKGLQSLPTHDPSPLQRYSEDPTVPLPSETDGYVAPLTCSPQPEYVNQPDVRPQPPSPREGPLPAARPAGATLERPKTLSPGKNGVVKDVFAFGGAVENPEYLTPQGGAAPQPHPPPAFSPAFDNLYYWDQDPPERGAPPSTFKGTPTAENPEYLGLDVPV

[7] = biological target: Receptor tyrosine-protein kinase erbB-2 (Homo sapiens) (UniProt P04626); settings: at 1 µM
[8] = biological target: Receptor tyrosine-protein kinase erbB-4 (Homo sapiens) (UniProt Q15303); settings: at 0.1 µM
[9] = biological target: Receptor tyrosine-protein kinase erbB-4 (Homo sapiens) (UniProt Q15303); settings: at 1 µM
[10] = biological target: Tyrosine-protein kinase Fer (Homo sapiens) (UniProt P16591); settings: at 0.1 µM
[11] = biological target: Tyrosine-protein kinase Fer (Homo sapiens) (UniProt P16591); settings: at 1 µM
[12] = biological target: Tyrosine-protein kinase Fes/Fps (Homo sapiens) (UniProt P07332); settings: at 0.1 µM
Chain of Tyrosine-protein kinase Fes/Fps (Homo sapiens) (P07332 whole entry): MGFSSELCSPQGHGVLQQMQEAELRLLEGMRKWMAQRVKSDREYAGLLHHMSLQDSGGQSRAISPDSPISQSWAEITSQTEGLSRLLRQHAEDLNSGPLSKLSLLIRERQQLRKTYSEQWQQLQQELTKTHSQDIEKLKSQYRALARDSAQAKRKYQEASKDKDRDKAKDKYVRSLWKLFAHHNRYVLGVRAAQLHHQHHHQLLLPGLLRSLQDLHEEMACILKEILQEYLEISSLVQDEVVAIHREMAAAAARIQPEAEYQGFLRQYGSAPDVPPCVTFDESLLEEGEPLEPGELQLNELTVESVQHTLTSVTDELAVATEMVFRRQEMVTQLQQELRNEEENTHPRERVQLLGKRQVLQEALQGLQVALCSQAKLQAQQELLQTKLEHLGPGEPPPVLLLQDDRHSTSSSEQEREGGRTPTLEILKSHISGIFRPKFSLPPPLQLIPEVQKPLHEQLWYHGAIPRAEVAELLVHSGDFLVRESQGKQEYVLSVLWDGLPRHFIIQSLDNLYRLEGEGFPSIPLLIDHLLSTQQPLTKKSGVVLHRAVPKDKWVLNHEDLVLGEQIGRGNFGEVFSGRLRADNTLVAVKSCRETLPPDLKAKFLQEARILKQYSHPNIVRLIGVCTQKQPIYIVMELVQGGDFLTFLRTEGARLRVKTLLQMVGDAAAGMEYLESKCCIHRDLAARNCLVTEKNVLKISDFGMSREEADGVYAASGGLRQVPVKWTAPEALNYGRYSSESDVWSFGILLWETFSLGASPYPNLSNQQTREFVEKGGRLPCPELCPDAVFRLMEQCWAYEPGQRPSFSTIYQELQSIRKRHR

[13] = biological target: Tyrosine-protein kinase Fes/Fps (Homo sapiens) (UniProt P07332); settings: at 1 µM
[14] = biological target: Fibroblast growth factor receptor 1 (Homo sapiens) (UniProt P11362); settings: at 0.1 µM
Chain of Fibroblast growth factor receptor 1 (Homo sapiens) (P11362 22-822 limits assumed): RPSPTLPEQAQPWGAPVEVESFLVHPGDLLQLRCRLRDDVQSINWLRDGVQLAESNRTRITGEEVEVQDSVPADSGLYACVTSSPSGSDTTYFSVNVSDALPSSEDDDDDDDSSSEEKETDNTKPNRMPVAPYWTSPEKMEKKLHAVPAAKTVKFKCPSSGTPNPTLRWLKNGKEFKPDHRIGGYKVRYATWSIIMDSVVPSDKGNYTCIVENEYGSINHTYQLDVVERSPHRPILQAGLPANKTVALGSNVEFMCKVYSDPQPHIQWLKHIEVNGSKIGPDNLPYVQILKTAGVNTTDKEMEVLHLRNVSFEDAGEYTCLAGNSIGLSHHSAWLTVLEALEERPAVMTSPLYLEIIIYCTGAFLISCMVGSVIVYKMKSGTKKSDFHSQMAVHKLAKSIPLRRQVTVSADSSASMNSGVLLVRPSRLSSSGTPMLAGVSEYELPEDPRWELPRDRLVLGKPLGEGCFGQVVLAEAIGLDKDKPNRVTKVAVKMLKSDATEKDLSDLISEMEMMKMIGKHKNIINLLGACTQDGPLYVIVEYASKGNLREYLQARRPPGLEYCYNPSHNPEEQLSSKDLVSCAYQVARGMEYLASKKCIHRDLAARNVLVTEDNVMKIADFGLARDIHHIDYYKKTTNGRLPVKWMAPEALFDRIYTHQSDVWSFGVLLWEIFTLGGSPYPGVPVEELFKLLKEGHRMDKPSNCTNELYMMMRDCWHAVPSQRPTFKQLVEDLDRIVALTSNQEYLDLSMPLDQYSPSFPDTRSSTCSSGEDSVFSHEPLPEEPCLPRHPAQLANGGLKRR

[15] = biological target: Fibroblast growth factor receptor 1 (Homo sapiens) (UniProt P11362); settings: at 1 µM
[16] = biological target: Fibroblast growth factor receptor 2 (Homo sapiens) (UniProt P21802); settings: at 0.1 µM
Chain of Fibroblast growth factor receptor 2 (Homo sapiens) (P21802 22-821 limits assumed): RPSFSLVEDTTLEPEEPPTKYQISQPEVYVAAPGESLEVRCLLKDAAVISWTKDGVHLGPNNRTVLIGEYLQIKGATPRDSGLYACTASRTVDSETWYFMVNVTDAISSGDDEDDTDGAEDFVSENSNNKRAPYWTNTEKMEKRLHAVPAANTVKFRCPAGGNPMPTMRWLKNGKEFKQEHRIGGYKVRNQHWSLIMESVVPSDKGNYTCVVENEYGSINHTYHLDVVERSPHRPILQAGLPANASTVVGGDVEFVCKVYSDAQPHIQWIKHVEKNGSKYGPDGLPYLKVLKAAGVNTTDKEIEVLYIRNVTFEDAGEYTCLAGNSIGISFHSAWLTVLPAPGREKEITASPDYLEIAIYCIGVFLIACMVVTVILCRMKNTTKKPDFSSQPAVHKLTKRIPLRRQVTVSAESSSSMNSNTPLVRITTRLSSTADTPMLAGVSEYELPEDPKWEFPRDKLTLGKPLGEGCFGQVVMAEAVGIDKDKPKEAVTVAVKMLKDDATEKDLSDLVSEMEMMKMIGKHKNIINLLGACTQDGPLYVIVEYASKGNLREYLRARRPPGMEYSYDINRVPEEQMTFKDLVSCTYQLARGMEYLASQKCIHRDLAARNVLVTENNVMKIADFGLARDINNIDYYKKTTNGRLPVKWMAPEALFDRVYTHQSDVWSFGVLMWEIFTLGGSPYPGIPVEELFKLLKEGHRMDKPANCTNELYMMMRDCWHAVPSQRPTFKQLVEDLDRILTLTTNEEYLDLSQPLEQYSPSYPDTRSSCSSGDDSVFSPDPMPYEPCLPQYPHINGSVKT

[17] = biological target: Fibroblast growth factor receptor 2 (Homo sapiens) (UniProt P21802); settings: at 1 µM
[18] = biological target: Fibroblast growth factor receptor 3 (Homo sapiens) (UniProt P22607); settings: at 0.1 µM
Chain of Fibroblast growth factor receptor 3 (Homo sapiens) (P22607 23-806 limits assumed): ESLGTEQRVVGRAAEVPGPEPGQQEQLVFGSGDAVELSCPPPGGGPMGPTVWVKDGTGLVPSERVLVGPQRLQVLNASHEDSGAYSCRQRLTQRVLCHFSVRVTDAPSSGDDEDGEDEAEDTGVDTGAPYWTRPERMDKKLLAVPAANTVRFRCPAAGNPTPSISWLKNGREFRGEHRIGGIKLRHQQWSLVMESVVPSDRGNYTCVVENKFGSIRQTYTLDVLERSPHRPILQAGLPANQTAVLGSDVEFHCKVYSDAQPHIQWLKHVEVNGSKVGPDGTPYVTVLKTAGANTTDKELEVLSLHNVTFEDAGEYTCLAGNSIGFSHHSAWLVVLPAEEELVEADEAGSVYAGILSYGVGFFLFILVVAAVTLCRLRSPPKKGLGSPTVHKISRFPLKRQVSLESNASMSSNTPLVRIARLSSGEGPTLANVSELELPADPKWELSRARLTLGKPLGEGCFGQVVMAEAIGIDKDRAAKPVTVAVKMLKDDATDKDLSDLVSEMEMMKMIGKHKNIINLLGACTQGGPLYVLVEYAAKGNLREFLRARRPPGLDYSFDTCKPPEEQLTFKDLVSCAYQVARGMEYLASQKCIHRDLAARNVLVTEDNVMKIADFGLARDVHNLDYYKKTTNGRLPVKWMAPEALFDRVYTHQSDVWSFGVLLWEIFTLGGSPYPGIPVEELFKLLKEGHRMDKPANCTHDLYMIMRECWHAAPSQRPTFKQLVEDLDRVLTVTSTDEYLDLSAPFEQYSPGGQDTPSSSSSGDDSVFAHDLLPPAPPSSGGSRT

[19] = biological target: Fibroblast growth factor receptor 3 (Homo sapiens) (UniProt P22607); settings: at 1 µM
[20] = biological target: Fibroblast growth factor receptor 4 (Homo sapiens) (UniProt P22455); settings: at 0.1 µM;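 also: values are mean percent inhibition of FGFR4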

| SMILES | inhibition [1] [%] | inhibition [2] [%] | inhibition [3] [%] | inhibition [4] [%] | inhibition [5] [%] | inhibition [6] [%] | inhibition [7] [%] | inhibition [8] [%] | inhibition [9] [%] | inhibition [10] [%] | inhibition [11] [%] | inhibition [12] [%] | inhibition [13] [%] | inhibition [14] [%] | inhibition [15] [%] | inhibition [16] [%] | inhibition [17] [%] | inhibition [18] [%] | inhibition [19] [%] | inhibition [20] [%] |
| --- | --- | --- | --- | --- | --- | --- | --- | --- | --- | --- | --- | --- | --- | --- | --- | --- | --- | --- | --- | --- |
| COc1cccc(-n2ncc3c(N/N=C/c4ccc(C)cc4)ncnc32)c1 | 9.45 | 2.7 | 4.17 | 3.6 | 3.21 | 2.26 | 3.43 | 6.09 | 11.9 | 8.13 | 17.5 | 5.32 | 10.3 | 4.11 | 17.7 | 9.23 | 7.12 | 9.56 | 6.72 | 4.16 |
| ON=C1CCc2cc(-c3nc(C4CCNCC4)[nH]c3-c3ccncc3)ccc21 | -8.09 | 2.51 | -3.73 | -0.77 | 1.02 | -0.06 | -5.12 | 5.23 | 10.6 | -0.49 | 0.21 | 0.52 | 0.86 | -5.96 | -0.14 | -1.99 | 5.39 | 3.1 | 2.75 |  |
| NS(=O)(=O)c1ccc(Nc2cc(-c3cccc(O)c3)n[nH]2)cc1 | 12.4 | 8.13 | 1.98 | 1.74 | 4.14 | 1.73 | -4.93 | 14.3 | 14.3 | 2.71 | 7.21 | 3.6 | 4.45 | 7.55 | 14.2 | 8.82 | 15.9 | 9.15 | 13.4 | -0.72 |
| Nc1nccc(-c2c(-c3ccc(F)cc3)nn3cc(C(F)(F)F)ccc23)n1 | 5.83 | -0.56 | 3.25 | 0.18 | 1.91 | 2.01 | 3.5 | 2.34 | 11.4 | 5.04 | 7.28 | 5.08 | 3.62 | -4.71 | -0.05 | 0.61 | 2.87 | 6.31 | 1.74 | -0.28 |
| FC(F)(F)c1ccc(-c2nn3ncccc3c2-c2ccnc(Nc3ccc4c(c3)OCCO4)n2)cc1 | 36.7 | -5.93 | -4.69 | 0.48 | 10.2 | 3.02 | 12.5 | 6.46 | 43.5 | 7.67 | 12.1 | -0.13 | 1.22 | 7.55 | 6.28 | 6.74 | 11.1 | 6.49 | 6.94 | 6.29 |
| O=C1Nc2ccc(-c3cccnc3)cc2C1=Cc1cc(Br)c(O)c(Br)c1 | 11 | 4.6 | 2.28 | 2.97 | 3.11 | -0.94 | 4.88 | 9.94 | 14.9 | 8.12 | 9.05 | 2.71 | 2.85 | 4.47 | 1.74 | 3.81 | 5.51 | 9.43 | 8.18 | 1.39 |
| Nc1nccc(-c2c(-c3ccc(F)cc3)ncn2CCCN2CCOCC2)n1 | 7.41 | 5.73 | 3.41 | 2.19 | 3.04 | 4.07 | 6.08 | 12.4 | 31.7 | 2.69 | 5.14 | 3.13 | 2.03 | 1.48 | 1.16 | 2.81 | 5.14 | 4.29 | 2.08 |  |
| Cc1ccc(NC(=O)CC2CC2)cc1-c1ccc(C(=O)NCC2CC2)cc1 | 11.6 | 4.23 | 3.77 | 0.66 | 3.43 | 0.13 | 3.41 | 6.43 | 8.12 | 4.27 | 7.65 | 2.28 | 4 | 5.11 | 4.06 | 1.09 | 4.24 | 2.17 | 3.92 | -2.17 |
| c1ccc(Nc2ncc(-c3ccccc3)o2)cc1 | 12.9 | 2.14 | 6.32 | 4.58 | 5.49 | 43.6 | 8.36 | 11 | 16 | 3.09 | 0.57 | 3.92 | 4.9 | -1.19 | 8.3 | 6.37 | 10.5 | 7.27 | 6.62 | 2.33 |
